# Screening data (PubChem)
# Rows were chosen to be rich in hits. Some 1.2% of all compounds tested hit in one or more screens of this group.
# eLon inh – inhibitors of E. coli Lon protease; inhibition, % at 7.94 µM; purified E. coli Lon protease, fluorescence polarization; 0.42% of 360,000 active; P0A9M0; AID 602123; in the data active = inhibition above about 13%, passing the limit was not always enough;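 note: 0% = enzyme with probe and DMSO and 100% = no enzyme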
# Target sequence (P0A9M0 whole entry, looked up): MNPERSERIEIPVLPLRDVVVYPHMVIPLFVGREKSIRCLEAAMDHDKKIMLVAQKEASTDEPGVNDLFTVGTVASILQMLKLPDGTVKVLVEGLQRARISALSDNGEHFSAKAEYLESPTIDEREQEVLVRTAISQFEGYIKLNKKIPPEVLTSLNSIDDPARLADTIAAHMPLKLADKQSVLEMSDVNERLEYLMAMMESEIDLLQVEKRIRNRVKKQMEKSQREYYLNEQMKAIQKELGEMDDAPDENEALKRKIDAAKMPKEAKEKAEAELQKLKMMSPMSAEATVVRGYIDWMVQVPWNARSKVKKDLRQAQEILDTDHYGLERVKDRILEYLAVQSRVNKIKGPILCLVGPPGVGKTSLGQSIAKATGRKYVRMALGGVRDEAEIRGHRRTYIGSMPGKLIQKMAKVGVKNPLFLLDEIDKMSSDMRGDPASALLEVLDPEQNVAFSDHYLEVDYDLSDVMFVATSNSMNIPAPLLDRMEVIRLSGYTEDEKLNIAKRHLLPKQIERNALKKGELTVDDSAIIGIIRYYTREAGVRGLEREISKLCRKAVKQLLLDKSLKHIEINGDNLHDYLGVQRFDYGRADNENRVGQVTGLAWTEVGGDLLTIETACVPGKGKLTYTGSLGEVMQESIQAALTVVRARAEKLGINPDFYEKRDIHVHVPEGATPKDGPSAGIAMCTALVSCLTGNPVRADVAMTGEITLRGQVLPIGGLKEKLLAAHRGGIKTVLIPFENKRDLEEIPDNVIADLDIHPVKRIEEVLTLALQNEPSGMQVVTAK
# Bcl-xL primary – blocks human Bcl-xL binding to Bim BH3 peptide | Q07817 | inhibition, % at 10.9 µM | 0.7% of 320,000 active | GST-Bcl-xL / FITC-Bim BH3 peptide fluorescence polarization;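 active = inhibition above the mean of all tested compounds plus 3 SD, cutoff set per campaign, cut at about 30% in these data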;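 note: 0% = DMSO wells and 100% = unlabeled Bim-BH3 peptide competitor; inhibitors lower millipolarization by displacing the labeled peptide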
# LANA DNA inh – KSHV C-LANA DNA binding inhibition | AID 504423 | 0.078% of 340,000 active | MBP-C-LANA/FAM-LBS DNA binding, fluorescence polarization | inhibition, % at 9 µM;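 active = highest replicate inhibition at or above 60% at 9 µM, even if other replicates fall short; inactive = all replicates below 60% inhibition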;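 note: 0% = neutral control wells and 100% = 4 µM acridine orange control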
# Keap1 Nrf2 FP – Keap1-Nrf2 (human) interaction inhibition; Q14145; Keap1 Kelch-Nrf2 peptide fluorescence polarization, 1536-well; inhibition, % at 9.4 µM; 0.15% of 340,000 active; AID 504523; in the data active = inhibition above about 12%;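 note: human Keap1 Kelch domain with fluorescein labeled Nrf2 9mer peptide probe; 0% = neutral control wells and 100% = peptide positive control; higher means more block of Keap1 binding to Nrf2 peptide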
# MEX-5 binding – C. elegans MEX-5 TCR-2 RNA binding activity; MEX-5/FITC-TCR2 RNA binding, fluorescence polarization; stronger effect = lower value; activity score (negative = inhibition of binding), % at 10 µM; Q9XUB2; 0.38% of 300,000 active;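 active = inhibition past about -25% in most replicates, and total fluorescence under double the plate's negative control median, limit read from the data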;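 note: 0% = DMSO and -100% = 5 µM competing unlabeled TCR2 RNA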
# GLD-1 TGE inh – GLD-1-TGE RNA interaction inhibition (C. elegans); Q17339; purified GLD-1 + fluorescein TGE RNA, fluorescence polarization; inhibition, % at 5.96 µM; 0.44% of 320,000 active;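 active = percent inhibition above a per-plate cutoff, the plate mean of test compounds plus 3 SD, cut at about 30% in these data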;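 note: 0% = DMSO wells with GLD-1 and probe and 100% = wells lacking GLD-1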
# eLon confirm – E. coli Lon inhibition confirmation; shares compounds with eLon inh; purified E. coli Lon, fluorescence polarization; inhibition, % at 7.94 µM; 31% of 1,400 active; in the data active = inhibition above about 16%;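 note: 0% = enzyme with probe and DMSO and 100% = no enzyme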
# * = called active by the depositor; nt = no result given; + = active, no number; ! = repeats disagree.
SMILES,eLon inh,Bcl-xL primary,LANA DNA inh,Keap1 Nrf2 FP,MEX-5 binding,GLD-1 TGE inh,eLon confirm
Cc1cc(=O)n(CC(=O)NC2CC2)c2c1c(C)nn2-c1ccccc1,-12.0,3.5,-1.1,-3.2,0.9,1.2,nt
Cc1ccc(C(=O)NCc2ccco2)o1,2.0,3.6,0.4,-1.4,-1.9,7.3,nt
COc1ccc(C)cc1Nc1n[n+](C)c(-c2ccc(O)cc2O)s1,3.9,0.8,0.3,-4.7,0.4,-3.5,nt
C/C(=N\NC(=O)c1ccncc1)c1cc2ccccc2oc1=O,-8.5,3.2,-1.1,-6.0,-4.1,3.7,nt
N#Cc1ccc(S(=O)(=O)NC2CC2)cc1,19.6*,3.0,0.5,-2.6,-0.8,2.2,41.6*
CCOc1ccccc1N(CC)C(=O)c1ccc2c(=O)n3c(nc2c1)CCCCC3,20.9*,2.3,3.6,1.5,3.1,4.8,-3.2
CC(Nc1cccc2ccccc12)C(=O)N/N=C/c1ccccn1 (stereo not given),24.0*,6.0,25.4,4.7,-4.3,6.4,7.3
O=C(NCc1cccnc1)Nc1ccc(Cl)cc1,5.8,3.3,-0.2,-4.7,-1.0,-0.1,nt
C=C1C(=O)C2=CC1CCC(=O)C1(C)CCC(OC(C)=O)C(C)(C)C1CC2O (stereo not given),-7.6,nt,-1.5,-15.9,nt,nt,nt
O=C(Nc1ccccc1)NC1CCN(Cc2c(F)cccc2Cl)CC1,-2.5,3.5,-0.5,-2.9,1.0,-7.9,nt
CN1CC=C2C(C#N)=C(N)C(C#N)(C#N)[C@H](c3cccc(Cl)c3)C2C1 (stereo not given in full),23.4*,104.4*,28.0,4.2,-59.3*,78.8*,16.7*
CCOC(=O)[C@]12CCC=C1N(Cc1cccc3ccccc13)C(=O)[C@H](CC(=O)NCCCOC)C2,1.1,nt,nt,nt,nt,nt,nt
O=C(COC(=O)c1cc2ccccc2cc1O)NC1CCCCC1,25.6*,nt,-1.6,-1.9,nt,4.7,-25.2
CC1CCC(NC(=O)CCS(=O)(=O)c2ccc3c(c2)NC(=O)CS3)CC1 (stereo not given),-3.0,4.9,1.2,-2.9,-0.4,-6.2,nt
O=C(N/N=C/c1ccccc1)C(=O)N/N=C/c1ccccc1,19.9*,2.7,-1.5,-0.8,-1.8,3.6,2.9
N#Cc1c(NCCCO)nc(-c2ccccc2)c2c1CCCC2,14.4*,2.6,-0.4,-6.6,0.3,3.1,-3.3
CCCNC(=O)c1ccc2c(=O)c(O)c(-c3ccc(C)cc3)[nH]c2c1,159.8*,1.6,-2.6,-0.9,-2.6,9.2,141.0*
O=C(CCN1C(=O)S/C(=C\c2ccccc2)C1=O)Nc1ccc(O)cc1C(=O)O,18.6*,2.6,-0.2,0.5,-6.8,-3.2,4.7
CN1CCN(C(c2ccc(F)cc2)c2ccc3cccnc3c2O)CC1 (stereo not given),25.5*,nt,-0.4,-4.9,nt,nt,-2.8
O=C(CC1CCCC1)N1CCN(S(=O)(=O)c2ccc(F)cc2)CC1,-7.7,-6.0,-1.8,-1.3,nt,0.5,nt
CN(C)Cc1ccccc1-c1cccc2nccn12,16.9*,nt,nt,nt,nt,nt,5.4
CCOc1cc(-c2ccc(N)c(OCC)c2)ccc1N,51.6*,148.2*,0.8,0.6,nt,126.8*,98.2*
COC(=O)c1nn(-c2ccc(OC)cc2)c(=O)cc1NN,-4.5,3.1,6.0,1.2,2.3,2.8,nt
O=C1CCC/C=C/C[C@H](CC(=O)N(CCO)Cc2ccccc2)C(=O)N[C@@H](Cc2ccccc2)CO1,2.1,nt,-1.7,-0.7,nt,4.7,nt
Cc1cc2cc(CNC(=S)Nc3ccc(OC(F)F)cc3)ccc2n1C,14.9*,14.0,1.1,-6.6,-0.1,10.3,0.9
SMILES,eLon inh,Bcl-xL primary,LANA DNA inh,Keap1 Nrf2 FP,MEX-5 binding,GLD-1 TGE inh,eLon confirm
Cc1ccc(Cn2c(=N)c(C(=O)NCc3ccco3)cc3c(=O)n4ccccc4nc32)cc1,-11.9,14.7,1.1,-0.7,-2.0,-0.9,nt
O=C(CNC(=O)N1CC(=O)Nc2ccccc21)NCCc1c[nH]c2ccccc12,2.7,1.2,-1.1,-2.3,1.1,4.5,nt
Nc1nnc2cc(Br)ccc2n1,65.9*,nt,nt,nt,nt,nt,32.9*
COc1cc(N)c(Cl)cc1C(=O)OCC(=O)NCc1cccs1,-5.8,nt,-0.5,-0.6,nt,0.5,nt
OC1COC(c2ccccc2)OC1C(O)C1OC(c2ccccc2)OCC1O (stereo not given),-2.5,nt,2.6,-0.4,nt,nt,nt
COc1ccc(NC(=O)CN(C)C(=O)CCc2c[nH]c3ccccc23)cc1,32.2*,3.1,-0.5,-0.5,-1.0,3.4,15.5
Clc1cccc(-c2nc3c4ccccc4ccn3c2CC2CCCCC2)c1,-9.6,nt,nt,nt,nt,nt,nt
Cc1ccc(CN2CCNC(=O)C2CC(=O)N(C)CCc2ccccc2)cc1 (stereo not given),23.3*,4.7,-0.7,-2.2,0.3,12.0,-7.9
CC(C)NC(=S)N/N=C/c1sc(N2CCCCC2)nc1-c1cccs1,-30.4,-4.8,1.0,-1.3,2.3,-1.8,nt
O=C(CC1NCCNC1=O)Nc1ccccc1 (stereo not given),4.0,-13.1,-1.8,-2.4,-0.8,0.0,nt
Cc1csc(-c2ccc3cc(Cl)cc(Cl)c3n2)n1,-4.3,nt,nt,nt,nt,nt,nt
Cc1nn(-c2ccc(F)cc2F)c2c1-c1nc(N3CCCC3)ncc1CC2,16.2*,-4.5,-0.2,-5.2,-1.3,6.6,6.3
CCN1CC=C2C(C#N)=C(N)C(C#N)(C#N)[C@H](c3cccc(OC)c3OC)[C@H]2C1,36.4*,136.1*,37.2,16.0*,nt,113.5*,13.7
COC(=O)C(Cc1ccc(O)cc1)N1Cc2ccccc2C1=O (stereo not given),2.2,2.1,0.6,4.3,2.5,0.6,nt
COc1ccc2nc3cc(Cl)ccc3c(Nc3cc(C(C)C)c(O)cc3C)c2c1,11.4,-4.4,51.4,-2.1,-0.7,4.9,nt
CCOC(=O)c1ccc(CNC(=O)CSc2nc(NC(=O)c3ccccc3)c3c(C)c(C)oc3n2)cc1,17.1*,-2.5,-0.2,-5.9,0.2,6.9,-4.3
O=[N+]([O-])c1ccc(Cl)c2c1C1C=CCC1C(c1ccccn1)N2 (stereo not given),7.0,17.3,-0.9,-0.9,-3.0,13.8,nt
CC(C)C(=O)NNS(=O)(=O)c1ccccc1[N+](=O)[O-],14.9*,4.3,-0.6,-3.8,1.4,1.0,3.3
O=C(CCC1CCCC1)N1CCN(S(=O)(=O)c2ccc(Br)cc2)CC1,19.4*,2.4,0.7,-2.2,nt,5.0,-2.5
CCN(CC)C(=O)[C@H]1CC(CC(=O)NCCCN(C)C)C(=O)N2CCc3c([nH]c4ccc(OC)cc34)[C@]12C (stereo not given in full),+,nt,0.9,-1.3,nt,nt,-5.8
O[C@@H]1CN(Cc2cccs2)[C@@H](c2ccccc2)C[C@H]1n1cc(C2CC2)nn1,0.8,nt,nt,nt,nt,nt,nt
